Laboratory results from PubChem BioAssay AID651582 (Sanford-Burnham Center for Chemical Genomics, 2012).
The whole screen tested about 230,000 compounds, of which about 1,500 (0.65%) were called active.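 The calls were made as follows: active = pattern-corrected inhibition of lipid staining of at least 50% with the nuclear-stain viability signal not falling by more than 50%; inactive = the rest, inconclusive results apart.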 The sample as a whole holds a higher share of actives than the screen did.

Test: inhibitors of triacylglycerol accumulation, primary screen, cell-based, uHTS, fluorescence, H9c2 (AID 651582);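 as to inhibition: 0% = DMSO wells and 100% = triacsin C control wells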
Conditions: H9c2 cells, Nile Red lipid (TAG) fluorescence, at 12.5 µM, cells loaded with 200 µM oleic acid; DAPI nuclei signal change (viability), lower = more cytotoxic: measured here: DAPI nuclei count viability; inhibition: stronger effect = higher value

| SMILES | DAPI nuclei signal change (viability), lower = more cytotoxic | inhibition |
| --- | --- | --- |
| COc1ccc(NC(=O)CNc2cc(S(=O)(=O)N3CCOCC3)ccc2N2CCOCC2)c(OC)c1 | 15.7% | -15.8% (inactive) |
| COC(=O)c1ccc(CN2CCCC(C(=O)Nc3cccc(-n4cnnn4)c3)C2)cc1 (configuration not stated) | 3.39% | -0.9% (inactive) |
| COc1ccc(-c2ccc(CN3C(CC(C)C)C(=O)N(Cc4cn(CC5CCCCC5)nn4)CCS3(=O)=O)cc2)cc1 (configuration not stated) | -3.84% | 14.3% (inactive) |
| CC1=C(C(=O)N(C)C)CC(CC(=O)NCCc2ccccn2)C(=O)N1CCC1=CCCCC1 (configuration not stated) | -8.79% | -1.46% (inactive) |
| CCCC[C@H]1COCCS(=O)(=O)N1Cc1cccc(Cl)c1 | -5.51% | 5.89% (inactive) |
| Cc1nc2ccc(C(=O)O)cc2[nH]1 | 7.29% | -10.7% (inactive) |
| Cc1cccc(OCC(=O)OCC(=O)Nc2ccc(Cl)cn2)c1 | 5.47% | -14.4% (inactive) |
| CC(C)n1cnc2c(Nc3cccc(Cl)c3)nc(N(CCO)CCCO)nc21 | -20.3% | 56.1% (active) |
| C(=N\N1CCN(c2ccccn2)CC1)/C1=C(N2CCOCC2)C(=C/c2ccccc2)/CC1 | 12.6% | 8.28% (inactive) |
| CN(CC1CCCO1)S(=O)(=O)c1ccc(C(=O)Nc2ccc([N+](=O)[O-])cc2)cc1 (configuration not stated) | 3.29% | -15.4% (inactive) |
| CCc1ccc(-n2c(=S)sc3c(=O)n(-c4ccccc4OC)c(=S)[nH]c32)cc1 | 8.9% | -2.37% (inactive) |
| COc1ccc(/C=C2/CCCc3ccccc3C2=O)cc1 | -45.7% | 59.8% (active) |
| C(=N/Nc1cc(N2CCOCC2)nc(N2CCOCC2)n1)/c1ccccc1 | -80.2% | 126% (inactive) |
| CCOc1ccc(-n2c(O)c(/C=N/Nc3nnc(C)c(=O)[nH]3)c3ccccc3c2=O)cc1 | 5.58% | -10.7% (inactive) |
| COc1ccc(-c2sc3ccc(OC)cc3c2C#Cc2ccccn2)cc1 | 5.72% | 13.1% (inactive) |
| CCOC(=O)C1(C)CCCN(C(=O)c2cccc(Cl)c2)C1 (configuration not stated) | 4.05% | -18.8% (inactive) |
| COc1ccc(NC(=O)CN(C)CC(=O)Nc2cccc(C(F)(F)F)c2)cc1 | 6.16% | -9.17% (inactive) |
| Cc1cc(NC(=O)CSc2nc3c(cc2C#N)CCCCC3)no1 | 24% | 6.4% (inactive) |
| COc1ccc(C(=O)N2CCCCC2c2cc(C(=O)Nc3ccc(F)c(Cl)c3)no2)cc1 (configuration not stated) | -1.17% | 2.9% (inactive) |
| O=C(CCN1CCN(C/C=C/c2ccccc2)CC1)Nc1cccc(F)c1 | 11.8% | 13.2% (inactive) |
| CNC(=O)c1ccc(NC(=O)c2cccc(C(F)(F)F)c2)cc1 | -4.98% | -1.2% (inactive) |
| Cn1c(CCN2CCN(c3ccccn3)CC2)nc2cc(NS(=O)(=O)c3ccc(F)cc3)ccc21 | 6.59% | -5.66% (inactive) |
| COc1cc(OC)cc(C(=O)NNC(=O)CCOc2ccccc2OC)c1 | -6.59% | 7.42% (inactive) |
| CC(C)C(=O)N1CCN(c2nc(-c3ccccc3)c3c(c2C#N)CC(C)(C)OC3)CC1 | 5.61% | 6.61% (inactive) |
| CCCC(=O)Nc1nc2ccc(NC(=O)c3c(F)c(F)c(OC)c(F)c3F)cc2s1 | -22.6% | 70% (active) |
| COc1ccc(Cc2nnc(N/N=C/c3ccccc3O)[nH]c2=O)cc1OC | -27% | 50.4% (active) |

| SMILES | DAPI nuclei signal change (viability), lower = more cytotoxic | inhibition |
| --- | --- | --- |
| CCCCNc1c(-c2ccc(OC)c(Sc3ccc(OC)cc3)c2)nc2ccc(Cl)cn12 | 65.8% | 11.1% (inactive) |
| C=CCn1c(SCC(=O)NCC2CCCO2)nc2sc(C)c(C)c2c1=O (configuration not stated) | 4.45% | -8.48% (inactive) |
| CC(=O)CC(CC(=O)NC1CCCCC1)c1ccccc1 (configuration not stated) | 1.1% | 2.67% (inactive) |
| COc1ccc(-c2c(C#N)cnc(C)c2C)c(O)c1OC | -5.41% | 12.5% (inactive) |
| Cc1nnc(N/N=C/c2ccccn2)[nH]c1=O | -33.8% | 53.3% (active) |
| O=S(=O)(Cc1cc(Sc2ccccc2)nc(-c2ccccc2)n1)c1ccccc1 | -1.14% | 12.7% (inactive) |
| CN(O)C(=S)c1ccccc1 | -65.1% | 90.7% (inactive) |
| CCOC(=O)/C=c1\s/c(=C\c2ccc(C#N)cc2)c(=O)n1CC(=O)Nc1cccc(C)c1C | -32.2% | 50.4% (active) |
| COc1ccc(-c2cc(NC=O)c3ncc(-c4ccccc4)n3c2)cc1OC | -14.8% | 19.6% (inactive) |
| CCN(CC)C(=O)CN(c1cccc([N+](=O)[O-])c1)S(=O)(=O)c1ccccc1 | -11.2% | 5.09% (inactive) |
| Cc1ccc(Sc2cc(N3CCOCC3)nc(-c3ccccc3)n2)cc1 | -0.706% | 55.1% (active) |
| C=CCNC(=S)N/N=C/c1ccc(C)s1 | -18.5% | 56% (active) |
| O=C(C[C@H]1C[C@H](C(=O)N2CCOCC2)[C@@]2(CCC3CCCC3)c3[nH]c4ccc(Cl)cc4c3CCN2C1=O)NCc1ccco1 | 8.62% | 28.1% (inactive) |
| CCOC(=O)C1(C)CCCN(C(=O)c2ccc(N(C)C)cc2)C1 (configuration not stated) | 5.71% | -6.89% (inactive) |
| O=C(Nc1ccc(Br)cn1)c1ccc([N+](=O)[O-])o1 | -72.2% | 83.9% (inactive) |
| CCOc1ccc(CN2CCN(Cc3ccc4cc(F)ccc4n3)CC2CCO)cc1 (configuration not stated) | 1.54% | 7.07% (inactive) |
| Cc1ccc(NC(=O)CN(C)C(=O)c2ccc(Cl)c(S(=O)(=O)NCc3ccco3)c2)cc1 | -5.08% | 12.3% (inactive) |
| CC(C)(C)OC(=O)C[C@@H]1C/C=C\C[C@@H](CC(=O)N(CCO)Cc2ccccc2)C(=O)N[C@H](Cc2ccccc2)COC1=O | -3.76% | 9.88% (inactive) |
| O=C(Nc1ccc(-c2csc(Nc3cccc(C(F)(F)F)c3)n2)cc1)c1cccc(C(F)(F)F)c1 | -19.5% | 51.9% (active) |
| O=c1c(Cl)c(NC2CC2)cnn1-c1ccccc1 | -5.81% | -2.29% (inactive) |
| COc1ccc(Nc2ccc3ccccc3c2)cc1 | 8.55% | 8.64% (inactive) |
| C=CC(=O)Nc1ccc(Nc2ccnc(Nc3ccc(N4CCN(C)CC4)cc3)n2)cc1 | -47% | 88.2% (active) |
| COc1ccc(OC)c2sc(NC(=O)C3COc4ccccc4O3)nc12 (configuration not stated) | -0.689% | -1.03% (inactive) |
| O=[N+]([O-])c1ccc(C=NN=Cc2ccc([N+](=O)[O-])cc2)cc1 | -4.6% | 6.59% (inactive) |
| COc1ccc(S(=O)(=O)N(C)C)cc1NC(=O)COC(=O)c1n[nH]c2ccccc12 | -4.57% | 4.68% (inactive) |
